# Measured values published in ChEMBL document CHEMBL3988442, “University of Dundee, Small-Polar-MMV Screening Library” (2021).
# For some assays here: Potency and affinity values are given separately.
# Legend:
# Set-up in all cases: scale not given: direction of the effect not stated beside the values
# [1] = biological target: Protein translocase subunit SecA (Escherichia coli (strain K12)) (UniProt P10408); test: Assay to Identify E. coli SecA ATPase Inhibitors; format: functional; conditions: 30 µM
# Chain of Protein translocase subunit SecA (Escherichia coli (strain K12)) (P10408 whole entry): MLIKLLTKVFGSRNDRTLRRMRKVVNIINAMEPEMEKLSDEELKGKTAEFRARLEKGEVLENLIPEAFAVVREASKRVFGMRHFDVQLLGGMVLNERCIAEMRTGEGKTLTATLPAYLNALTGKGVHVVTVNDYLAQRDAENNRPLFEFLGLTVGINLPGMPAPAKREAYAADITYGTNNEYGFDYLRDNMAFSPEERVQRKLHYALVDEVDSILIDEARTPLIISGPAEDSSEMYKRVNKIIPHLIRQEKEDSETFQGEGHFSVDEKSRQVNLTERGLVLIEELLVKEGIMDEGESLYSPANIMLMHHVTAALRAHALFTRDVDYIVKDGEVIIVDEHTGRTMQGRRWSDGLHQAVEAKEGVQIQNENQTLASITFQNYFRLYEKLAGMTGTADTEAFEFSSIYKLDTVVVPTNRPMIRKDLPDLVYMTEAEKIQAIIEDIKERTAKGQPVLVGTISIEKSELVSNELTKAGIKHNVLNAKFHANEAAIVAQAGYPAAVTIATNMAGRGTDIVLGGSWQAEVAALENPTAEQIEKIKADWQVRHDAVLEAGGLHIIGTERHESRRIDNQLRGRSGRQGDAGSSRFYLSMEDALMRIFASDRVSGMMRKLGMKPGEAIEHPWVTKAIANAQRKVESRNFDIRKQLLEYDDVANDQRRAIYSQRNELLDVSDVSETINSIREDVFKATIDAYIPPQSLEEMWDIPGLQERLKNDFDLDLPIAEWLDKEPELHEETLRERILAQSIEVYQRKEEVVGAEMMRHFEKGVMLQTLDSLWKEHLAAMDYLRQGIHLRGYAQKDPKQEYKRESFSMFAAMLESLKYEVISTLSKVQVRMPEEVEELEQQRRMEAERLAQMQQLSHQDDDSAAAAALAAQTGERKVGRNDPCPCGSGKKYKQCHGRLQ
# [2] = biological target: T1, Ubiquitin-activating enzyme e1, putative (Leishmania donovani (strain BPK282A1)) (UniProt E9BSI1); test: Leishmania donovani Ubiquitin Activating Enzyme (LdE1); format: functional; conditions: 30 µM
# T1 sequence (whole entry): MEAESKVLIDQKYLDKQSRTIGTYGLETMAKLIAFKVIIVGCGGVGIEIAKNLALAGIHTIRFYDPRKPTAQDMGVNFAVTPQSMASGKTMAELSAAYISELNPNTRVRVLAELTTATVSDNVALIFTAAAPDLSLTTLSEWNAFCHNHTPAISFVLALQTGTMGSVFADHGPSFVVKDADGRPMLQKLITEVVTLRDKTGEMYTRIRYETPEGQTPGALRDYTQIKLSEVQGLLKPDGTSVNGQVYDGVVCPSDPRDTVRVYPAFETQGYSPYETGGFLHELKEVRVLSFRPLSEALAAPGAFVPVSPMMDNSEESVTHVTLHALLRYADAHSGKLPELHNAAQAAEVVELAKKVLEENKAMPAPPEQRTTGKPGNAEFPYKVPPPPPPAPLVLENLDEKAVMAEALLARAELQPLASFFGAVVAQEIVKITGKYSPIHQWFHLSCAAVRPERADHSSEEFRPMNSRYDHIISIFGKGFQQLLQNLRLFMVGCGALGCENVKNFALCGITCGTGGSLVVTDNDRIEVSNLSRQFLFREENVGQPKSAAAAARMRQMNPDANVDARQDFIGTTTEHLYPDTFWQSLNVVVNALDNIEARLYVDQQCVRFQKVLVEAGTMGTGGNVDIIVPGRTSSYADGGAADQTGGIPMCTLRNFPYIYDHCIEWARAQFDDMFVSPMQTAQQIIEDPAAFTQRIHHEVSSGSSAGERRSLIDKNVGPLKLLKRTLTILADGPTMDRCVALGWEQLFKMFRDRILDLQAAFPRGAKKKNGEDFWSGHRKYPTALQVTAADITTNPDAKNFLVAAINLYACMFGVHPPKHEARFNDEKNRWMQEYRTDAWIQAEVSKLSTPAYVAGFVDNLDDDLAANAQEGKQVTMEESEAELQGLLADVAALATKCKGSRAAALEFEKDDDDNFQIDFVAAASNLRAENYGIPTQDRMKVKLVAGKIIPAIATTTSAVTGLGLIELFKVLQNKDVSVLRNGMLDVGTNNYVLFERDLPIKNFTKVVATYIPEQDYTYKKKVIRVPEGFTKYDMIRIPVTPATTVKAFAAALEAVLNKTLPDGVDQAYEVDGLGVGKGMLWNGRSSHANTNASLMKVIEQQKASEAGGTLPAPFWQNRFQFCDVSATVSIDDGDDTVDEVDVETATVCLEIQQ
# [3] = biological target: AMP-activated protein kinase, AMPK (Homo sapiens) (UniProt P54646+O43741+P54619+Q9UGJ0+Q9Y478+Q13131+Q9UGI9); test: AMP-dependent Kinase enzyme assay. An in vitro enzyme assay that detects ADP turnover that is directly proportional to AMPK activity. This uses naive AMPK that is activated during the assay with MK-8722; format: functional; conditions: 30 µM
# [4] = biological target: Sialic acid-binding Ig-like lectin 9 (Homo sapiens) (UniProt Q9Y336); test: Hs-Siglec9 ALPHAscreen SOP 20170721; conditions: 10 µM
# Chain of Sialic acid-binding Ig-like lectin 9 (Homo sapiens) (Q9Y336 whole entry): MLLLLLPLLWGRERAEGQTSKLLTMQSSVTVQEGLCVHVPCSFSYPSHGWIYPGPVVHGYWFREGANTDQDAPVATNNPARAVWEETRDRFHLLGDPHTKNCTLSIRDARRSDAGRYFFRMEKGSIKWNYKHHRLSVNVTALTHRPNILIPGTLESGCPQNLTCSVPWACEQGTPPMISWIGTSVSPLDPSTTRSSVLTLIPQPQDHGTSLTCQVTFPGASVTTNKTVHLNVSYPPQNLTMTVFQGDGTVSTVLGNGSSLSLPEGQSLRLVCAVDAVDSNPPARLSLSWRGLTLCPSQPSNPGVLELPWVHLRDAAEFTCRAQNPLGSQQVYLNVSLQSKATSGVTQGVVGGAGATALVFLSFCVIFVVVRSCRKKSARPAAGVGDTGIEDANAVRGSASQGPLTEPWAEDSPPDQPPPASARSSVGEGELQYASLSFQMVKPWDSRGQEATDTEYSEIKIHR
# Trypanosoma cruzi = test: Trypanosoma cruzi phosphomannomutase and mannose-1-phosphate guanylyltransferase assay; format: functional; conditions: 10 µM
# [5] = biological target: T2, Arginase-2, mitochondrial (Homo sapiens) (UniProt P78540); test: in vitro enzyme assay to detect the production of urea directly proportional to the activity of Arginase II; format: functional; conditions: 33.3 µM; note: in the data most compounds retested in dose-response had high values
# T2 sequence (whole entry): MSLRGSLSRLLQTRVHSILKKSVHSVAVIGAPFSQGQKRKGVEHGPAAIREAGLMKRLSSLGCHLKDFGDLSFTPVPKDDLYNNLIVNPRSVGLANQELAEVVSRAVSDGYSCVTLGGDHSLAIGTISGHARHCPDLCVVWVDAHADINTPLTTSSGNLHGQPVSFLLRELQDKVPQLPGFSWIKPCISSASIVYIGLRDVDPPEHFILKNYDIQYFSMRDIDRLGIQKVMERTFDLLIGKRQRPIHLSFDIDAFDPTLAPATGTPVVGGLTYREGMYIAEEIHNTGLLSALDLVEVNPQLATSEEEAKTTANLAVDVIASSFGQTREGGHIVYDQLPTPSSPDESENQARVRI
# [6] = biological target: T3, Proteasome subunit beta (Trypanosoma cruzi) (UniProt O96673); test: Trypanosoma cruzi proteasome chymotrypsin-like activity (TcProtChymo) assay.; note: in the data most compounds retested in dose-response had high values; format: functional; conditions: 9.37 µM
# T3 sequence (whole entry): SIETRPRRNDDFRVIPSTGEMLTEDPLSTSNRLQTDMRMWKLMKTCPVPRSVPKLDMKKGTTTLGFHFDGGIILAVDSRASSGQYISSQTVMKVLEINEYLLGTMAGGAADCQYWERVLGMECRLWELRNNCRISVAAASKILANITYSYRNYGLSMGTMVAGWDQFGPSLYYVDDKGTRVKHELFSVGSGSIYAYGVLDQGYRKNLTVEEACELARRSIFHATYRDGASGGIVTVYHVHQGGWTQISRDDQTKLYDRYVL
# Homo sapiens = species on record: Homo sapiens; test: To identify inhibition of the IFN signalling (Jak-Stat) pathway via expression of an eGFP reporter gene under the control of an IFN-stimulated response element (ISRE) containing MxA promoter.; format: functional; conditions: 30 µM
# [7] = biological target: T4, Tyrosyl-tRNA synthetase, putative (Trypanosoma cruzi (strain CL Brener)) (UniProt Q4DSP6); test: Trypanosoma cruzi tyrosyl tRNA synthetase (TcYRS) _High Tyrosine SOP; format: functional; conditions: 30 µM; note: in the data most compounds retested in dose-response had high values
# T4 sequence (whole entry): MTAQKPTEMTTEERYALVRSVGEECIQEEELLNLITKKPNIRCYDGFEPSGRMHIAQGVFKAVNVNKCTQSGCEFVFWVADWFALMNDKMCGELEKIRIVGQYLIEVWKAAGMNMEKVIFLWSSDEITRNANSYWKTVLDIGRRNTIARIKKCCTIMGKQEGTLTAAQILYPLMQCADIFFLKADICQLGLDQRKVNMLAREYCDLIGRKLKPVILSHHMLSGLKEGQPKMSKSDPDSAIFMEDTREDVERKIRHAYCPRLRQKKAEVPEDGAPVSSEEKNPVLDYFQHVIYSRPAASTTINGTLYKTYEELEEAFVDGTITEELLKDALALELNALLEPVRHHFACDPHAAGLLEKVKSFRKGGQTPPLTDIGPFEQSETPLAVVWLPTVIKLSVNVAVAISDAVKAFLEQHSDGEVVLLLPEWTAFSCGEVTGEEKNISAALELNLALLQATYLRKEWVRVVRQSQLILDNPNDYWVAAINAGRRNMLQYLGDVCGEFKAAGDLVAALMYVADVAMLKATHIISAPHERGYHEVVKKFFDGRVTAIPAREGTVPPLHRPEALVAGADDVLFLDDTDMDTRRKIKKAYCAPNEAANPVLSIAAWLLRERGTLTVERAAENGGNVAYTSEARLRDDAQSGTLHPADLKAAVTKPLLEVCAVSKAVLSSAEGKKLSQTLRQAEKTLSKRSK
# [8] = biological target: T4, Tyrosyl-tRNA synthetase, putative (Trypanosoma cruzi (strain CL Brener)); test: Trypanosoma cruzi tyrosyl tRNA synthetase (TcYRS) SOP; format: functional; conditions: 30 µM
# [9] = biological target: Chromo domain-containing protein 1 (Saccharomyces cerevisiae (strain ATCC 204508 / S288c) (Baker's yeast)) (UniProt P32657); test: ScCHD-1 Enzyme Inhibition Assay; format: functional; conditions: 30 µM; note: in the data most compounds retested in dose-response had high values
# Chain of Chromo domain-containing protein 1 (Saccharomyces cerevisiae (strain ATCC 204508 / S288c) (Baker's yeast)) (P32657 whole entry, the tested form may be a part): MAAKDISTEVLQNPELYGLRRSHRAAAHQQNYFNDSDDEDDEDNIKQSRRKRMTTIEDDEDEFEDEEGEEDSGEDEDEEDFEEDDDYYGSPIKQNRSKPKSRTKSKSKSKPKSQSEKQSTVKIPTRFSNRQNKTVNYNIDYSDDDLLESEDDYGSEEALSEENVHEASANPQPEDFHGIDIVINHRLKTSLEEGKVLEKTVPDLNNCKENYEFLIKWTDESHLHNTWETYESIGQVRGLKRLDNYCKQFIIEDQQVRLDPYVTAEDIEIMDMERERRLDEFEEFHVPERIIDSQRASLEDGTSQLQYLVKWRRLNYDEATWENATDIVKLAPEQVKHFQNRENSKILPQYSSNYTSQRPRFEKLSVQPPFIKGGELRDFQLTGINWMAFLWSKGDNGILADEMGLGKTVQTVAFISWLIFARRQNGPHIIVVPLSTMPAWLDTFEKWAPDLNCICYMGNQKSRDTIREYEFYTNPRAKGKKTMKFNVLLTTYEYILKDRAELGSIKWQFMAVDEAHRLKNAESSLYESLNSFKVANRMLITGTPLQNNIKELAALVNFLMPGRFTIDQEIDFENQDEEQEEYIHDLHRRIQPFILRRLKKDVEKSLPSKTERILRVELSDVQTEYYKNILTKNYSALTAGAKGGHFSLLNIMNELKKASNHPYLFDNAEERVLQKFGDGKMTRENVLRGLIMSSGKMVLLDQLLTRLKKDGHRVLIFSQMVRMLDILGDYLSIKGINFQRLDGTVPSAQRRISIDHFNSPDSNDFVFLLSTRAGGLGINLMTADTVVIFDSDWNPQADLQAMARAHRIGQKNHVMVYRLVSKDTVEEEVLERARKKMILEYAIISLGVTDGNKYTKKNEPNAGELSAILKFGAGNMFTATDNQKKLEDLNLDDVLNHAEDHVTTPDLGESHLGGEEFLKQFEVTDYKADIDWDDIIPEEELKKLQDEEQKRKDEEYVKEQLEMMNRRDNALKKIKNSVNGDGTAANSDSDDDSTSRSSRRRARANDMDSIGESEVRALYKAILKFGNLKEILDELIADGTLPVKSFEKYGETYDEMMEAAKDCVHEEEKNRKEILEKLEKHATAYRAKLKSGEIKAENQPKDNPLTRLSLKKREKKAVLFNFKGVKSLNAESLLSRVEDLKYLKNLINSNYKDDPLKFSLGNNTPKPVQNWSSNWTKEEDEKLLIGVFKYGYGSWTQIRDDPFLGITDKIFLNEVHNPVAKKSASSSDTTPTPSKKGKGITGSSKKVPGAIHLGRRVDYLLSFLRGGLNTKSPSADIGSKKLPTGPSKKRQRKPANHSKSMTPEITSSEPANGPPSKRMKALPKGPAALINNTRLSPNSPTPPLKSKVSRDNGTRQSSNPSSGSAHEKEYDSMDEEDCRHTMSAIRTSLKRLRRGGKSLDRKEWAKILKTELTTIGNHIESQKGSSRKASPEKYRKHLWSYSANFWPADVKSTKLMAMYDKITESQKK
Compound,Percent Effect [1] [%],Percent Effect [2] [%],Percent Effect [3] [%],Percent Effect [4] [%],Percent Effect (Trypanosoma cruzi) [%],Percent Effect [5] [%],Percent Effect [6] [%],Percent Effect (Homo sapiens) [%],Percent Effect [7] [%],Percent Effect [8] [%],Percent Effect [9] [%]
CC(C)(C)c1nnc(CN2CCN(CC(O)c3ccccc3)CC2)o1 (configuration not stated),-4.73,10.1,-1.08,7.24,2.55,0,-6.31,10.4,5.42,16.5,-5.94
CC(=O)N1CCCN(C(=O)c2ccn(-c3cccc(Cl)c3)n2)CC1,-2.55,15.6,-0.208,-4.72,-4.31,-1.42,12.8,10.3,5.83,14.6,-6
Cc1ccsc1C(=O)N1CC(C(=O)N2CCOCC2)C2(CCOCC2)C1 (configuration not stated),-7,2.6,117,-9.65,-8.38,0.645,13.1,0.0644,-4.23,-8.97,-5.38
COCc1nc(C(=O)N2CCCC2c2c(C)nn(C)c2C)cs1 (configuration not stated),-0.948,-3.8,3.43,1.97,-1.33,0.645,-0.172,12,3.12,5.06,2.98
CN(Cc1ccccc1)CC1(O)CCCN(CC(C)(C)C)C1=O (configuration not stated),-2.06,6.94,-11.8,18.9,5.15,-1.77,1.4,-1.36,3.16,0,-0.279
O=C(Cc1ccc2c(c1)OCO2)N1CCN(c2cnccn2)CC1,-1.75,15.8,-3.5,4.13,6.77,4.21,8.69,2.58,5.39,21.9,-11.8
O=C(NCCCN1CCCC1)c1n[nH]c(=O)c2ccccc12,-2.88,20.8,0.621,-1.51,-10.7,2.13,5.74,11.3,6.8,12.2,-6.65
COc1ccc(CNC(C)c2cccc(Cl)c2)c(OC)c1OC (configuration not stated),-1.96,10.7,-5.69,5.99,6.52,4.69,5.58,16.5,0.546,6.17,-1.65
FC(F)(F)COCCN1CCN(c2ccc3nncn3n2)CC1,-4.65,10.4,0.707,9.49,4.87,-3.92,2.87,-15.5,5.83,14.6,-6.46
CN(C(=O)C1CCCCC1)[C@@H]1CCC[C@@H](N2CCOCC2)[C@@H]1O,-3.72,4.05,0.0373,6.37,1.78,-2.09,6.86,8.21,1.07,3.9,74.8
Cc1cn(-c2ccccc2)nc1NS(=O)(=O)c1cc(C(=O)O)cs1,-9.57,-5.48,-4.37,14.1,-2.15,-0.455,11.9,6.83,-8.6,-12.5,-5.44
O=C(NCCC(=O)N1CCCc2ccccc21)c1c(O)cc(F)cc1F,-5.79,10.4,-0.269,9.22,6.95,-1.47,11.1,22.7,-0.952,-49.4,-16.6
CC(C)Cc1cc(NC(=O)c2ccc(=O)[nH]n2)n(C)n1,-8.11,18.2,-1.51,12.1,3.75,2.85,4.73,0.756,8.74,24.4,-11.8
Cc1cnn(C2CN(CC(=O)Nc3cccnc3)C2)c1,-4.23,7.89,-7.32,-2.24,-8.68,2.52,-0.254,-0.514,-4.43,3.7,3.7
O=C(NCCN1CCCCC1)c1nc(-c2ccc3cc[nH]c3c2)no1,-1.02,25.3,-7.25,3.61,4.71,-4.75,20.5,-13.4,4.23,12.8,-6.27
Cn1cnc2c(N3CCCC3)nc(C3CCNCC3)cc21,-0.224,13.3,-2.65,0.534,0.965,-48.6,9.23,1.97,3.12,20,-8.26
Cc1noc([C@@H]2C[C@H]3OCC[C@H]3N(S(=O)(=O)c3cccnc3)C2)n1,-2.85,11,-6.86,6.79,5.75,-5.19,4.02,-3.51,3.12,11.1,-6.9
CNC(=O)[C@H]1CCS(=O)(=O)[C@@H]2CN(Cc3ccc(OC)cc3)C[C@H]12,0.0608,2.7,3.94,2.93,2.34,35.4,-0.592,2.35,82.2,6.1,2.99
COCC(=O)N1CCC(c2noc3nc(C)cc(C(F)(F)F)c23)CC1,-6.46,4.05,9.11,-5.57,-2.37,-7.66,13.9,21.4,-2.15,-1.3,-1.78
C=Cn1ncc(CN2C[C@@H]3CCCN3C[C@@H]2Cc2ccccc2)c1C,-3.58,4.05,3.48,4.39,2.37,0.696,11.2,26.4,6.45,14.3,-13
CCn1ncc2c1CCCC2NCc1ccc(OC)c(C)c1 (configuration not stated),-7.95,12.7,-10.6,11.1,7.08,-3.42,1.23,0.115,4.43,16.5,-6.17
O=C(NCc1cccs1)[C@H]1CC[C@@H]2[C@@H](CCN2c2ncccn2)O1,-2.42,5.41,-0.805,-3.31,6.45,-0.833,18.9,18.7,8.91,18.3,-3.92
